Data: article PMC7862700, “An all-to-all approach to the identification of sequence-specific readers for epigenetic DNA modifications on cytosine”

How the values were obtained:
Assay in all cases: DAPPL (digital affinity profiling via proximity ligation, sequencing); 10 mM Tris-HCl pH 7.5, 50 mM NaCl, 1 mM DTT, 4% glycerol, room temperature, 30 min; GST-TFs on glutathione beads, 16-mer random dsDNA library, 0.1% formaldehyde crosslink after washing; high values mean tight binding
Settings in all cases: protein: recombinant; tags: N-terminal GST; dsDNA, one strand shown
FLI1 = molecular target: T1, FLI1 (Homo sapiens, UniProt Q01543 1-452)
T1 sequence: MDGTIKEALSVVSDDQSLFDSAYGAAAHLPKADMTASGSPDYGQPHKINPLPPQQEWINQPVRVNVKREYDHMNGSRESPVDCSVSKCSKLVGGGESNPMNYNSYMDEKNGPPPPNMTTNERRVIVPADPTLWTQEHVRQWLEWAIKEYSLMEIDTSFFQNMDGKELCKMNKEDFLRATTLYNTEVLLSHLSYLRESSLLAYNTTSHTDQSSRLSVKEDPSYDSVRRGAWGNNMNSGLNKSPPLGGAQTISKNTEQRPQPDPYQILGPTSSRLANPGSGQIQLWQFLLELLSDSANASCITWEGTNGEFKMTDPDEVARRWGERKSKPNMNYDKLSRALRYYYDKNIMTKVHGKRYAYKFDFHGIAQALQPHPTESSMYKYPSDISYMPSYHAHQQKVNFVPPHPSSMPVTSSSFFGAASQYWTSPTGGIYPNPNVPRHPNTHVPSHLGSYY
How it was run: (§1)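 Human transcription factors were made in yeast as GST fusions, captured on glutathione beads and barcoded with DNA. With a tag-only sample included, the pool was incubated with 200 nmole of a random double-stranded 16-mer DNA library in Tris/NaCl/DTT/glycerol buffer at room temperature for 30 min, then crosslinked with 0.1% formaldehyde after washing, ligated by proximity, amplified and sequenced. For binding signal, each hexamer's read frequency for a factor is divided by its frequency for the tag-only sample.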

ELK1 = molecular target: T2, ELK1 (Homo sapiens, UniProt P19419 1-428)
T2 sequence: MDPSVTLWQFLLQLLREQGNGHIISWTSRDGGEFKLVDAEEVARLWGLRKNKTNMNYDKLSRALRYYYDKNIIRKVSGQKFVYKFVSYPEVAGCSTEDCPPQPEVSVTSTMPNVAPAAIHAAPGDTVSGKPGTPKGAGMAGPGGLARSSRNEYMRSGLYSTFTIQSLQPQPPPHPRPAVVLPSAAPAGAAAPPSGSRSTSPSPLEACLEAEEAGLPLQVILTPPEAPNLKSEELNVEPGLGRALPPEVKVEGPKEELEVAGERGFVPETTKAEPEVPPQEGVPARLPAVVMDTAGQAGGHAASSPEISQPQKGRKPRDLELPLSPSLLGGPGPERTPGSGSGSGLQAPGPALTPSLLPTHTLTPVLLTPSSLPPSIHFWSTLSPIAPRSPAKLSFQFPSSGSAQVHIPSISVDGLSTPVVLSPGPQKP
How it was run: as §1

GABPA = molecular target: T3, GABPA (Homo sapiens, UniProt Q06546 1-454)
T3 sequence: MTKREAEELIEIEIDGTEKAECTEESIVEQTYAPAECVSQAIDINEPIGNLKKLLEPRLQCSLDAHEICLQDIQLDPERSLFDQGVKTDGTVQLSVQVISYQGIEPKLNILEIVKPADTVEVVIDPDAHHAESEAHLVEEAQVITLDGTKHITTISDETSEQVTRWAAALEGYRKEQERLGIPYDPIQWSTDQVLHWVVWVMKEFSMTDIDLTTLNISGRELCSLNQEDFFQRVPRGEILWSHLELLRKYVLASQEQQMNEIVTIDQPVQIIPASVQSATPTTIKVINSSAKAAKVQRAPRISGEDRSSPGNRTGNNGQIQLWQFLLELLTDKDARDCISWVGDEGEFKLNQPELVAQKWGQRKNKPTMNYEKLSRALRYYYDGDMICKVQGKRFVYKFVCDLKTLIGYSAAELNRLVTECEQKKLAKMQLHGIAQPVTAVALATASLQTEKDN
How it was run: as §1

ERG = molecular target: T4, ERG (Homo sapiens, UniProt P11308 1-479)
T4 sequence: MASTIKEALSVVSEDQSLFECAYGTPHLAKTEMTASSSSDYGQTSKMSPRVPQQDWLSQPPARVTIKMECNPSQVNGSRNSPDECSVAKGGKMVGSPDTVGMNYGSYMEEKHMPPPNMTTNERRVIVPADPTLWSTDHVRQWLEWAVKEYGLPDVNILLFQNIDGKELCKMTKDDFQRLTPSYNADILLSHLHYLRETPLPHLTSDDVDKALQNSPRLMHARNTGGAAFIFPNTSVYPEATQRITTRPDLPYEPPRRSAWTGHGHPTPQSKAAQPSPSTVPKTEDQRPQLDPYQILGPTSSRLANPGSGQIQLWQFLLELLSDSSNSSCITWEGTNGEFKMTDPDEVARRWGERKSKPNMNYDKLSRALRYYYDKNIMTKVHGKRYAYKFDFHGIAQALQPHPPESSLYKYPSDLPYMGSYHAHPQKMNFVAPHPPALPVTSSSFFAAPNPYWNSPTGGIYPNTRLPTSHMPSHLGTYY
How it was run: as §1

ELF1 = ELF1 (Homo sapiens, UniProt P32519 1-619)
ELF1, sequence (P32519 whole entry): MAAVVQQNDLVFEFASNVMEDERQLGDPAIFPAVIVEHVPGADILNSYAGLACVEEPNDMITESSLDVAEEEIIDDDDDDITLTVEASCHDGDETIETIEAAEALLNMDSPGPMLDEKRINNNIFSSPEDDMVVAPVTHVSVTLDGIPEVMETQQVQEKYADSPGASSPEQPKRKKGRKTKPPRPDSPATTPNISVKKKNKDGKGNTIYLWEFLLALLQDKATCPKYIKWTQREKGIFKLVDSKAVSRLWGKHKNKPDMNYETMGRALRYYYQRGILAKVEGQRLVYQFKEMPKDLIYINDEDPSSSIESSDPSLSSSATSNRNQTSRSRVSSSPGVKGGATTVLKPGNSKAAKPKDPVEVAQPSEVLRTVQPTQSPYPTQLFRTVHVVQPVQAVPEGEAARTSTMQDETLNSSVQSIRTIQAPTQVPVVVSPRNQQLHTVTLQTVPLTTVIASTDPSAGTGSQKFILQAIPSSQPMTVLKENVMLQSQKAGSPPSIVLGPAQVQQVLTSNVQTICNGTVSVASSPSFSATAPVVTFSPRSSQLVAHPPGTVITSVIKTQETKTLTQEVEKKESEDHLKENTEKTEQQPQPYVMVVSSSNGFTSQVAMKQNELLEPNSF
How it was run: as §1

EHF = molecular target: T5, EHF (Homo sapiens, UniProt Q9NZC4 1-300)
T5 sequence: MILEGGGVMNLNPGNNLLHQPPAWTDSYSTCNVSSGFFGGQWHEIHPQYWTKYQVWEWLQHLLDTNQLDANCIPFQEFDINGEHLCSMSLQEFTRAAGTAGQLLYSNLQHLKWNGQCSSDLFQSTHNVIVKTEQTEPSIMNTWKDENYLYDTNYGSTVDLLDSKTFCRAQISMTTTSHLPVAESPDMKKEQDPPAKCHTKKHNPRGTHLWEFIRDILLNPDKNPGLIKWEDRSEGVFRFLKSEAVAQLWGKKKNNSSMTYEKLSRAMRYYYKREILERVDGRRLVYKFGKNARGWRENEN
How it was run: as §1

SPI1 = SPI1 (Homo sapiens, UniProt P17947 1-270)
How it was run: as §1

SPIB = SPIB (Homo sapiens, UniProt Q01892 1-262)
SPIB, sequence (Q01892 whole entry): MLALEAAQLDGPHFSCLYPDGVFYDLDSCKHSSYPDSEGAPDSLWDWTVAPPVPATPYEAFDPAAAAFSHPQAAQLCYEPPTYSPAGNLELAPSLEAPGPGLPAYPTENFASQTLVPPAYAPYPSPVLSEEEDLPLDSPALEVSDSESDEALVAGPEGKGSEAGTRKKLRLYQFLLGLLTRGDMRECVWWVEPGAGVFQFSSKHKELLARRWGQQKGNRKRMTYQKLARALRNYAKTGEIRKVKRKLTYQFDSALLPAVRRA
How it was run: as §1

ELK3 = molecular target: T6, ELK3 (Homo sapiens, UniProt P41970 1-407)
T6 sequence: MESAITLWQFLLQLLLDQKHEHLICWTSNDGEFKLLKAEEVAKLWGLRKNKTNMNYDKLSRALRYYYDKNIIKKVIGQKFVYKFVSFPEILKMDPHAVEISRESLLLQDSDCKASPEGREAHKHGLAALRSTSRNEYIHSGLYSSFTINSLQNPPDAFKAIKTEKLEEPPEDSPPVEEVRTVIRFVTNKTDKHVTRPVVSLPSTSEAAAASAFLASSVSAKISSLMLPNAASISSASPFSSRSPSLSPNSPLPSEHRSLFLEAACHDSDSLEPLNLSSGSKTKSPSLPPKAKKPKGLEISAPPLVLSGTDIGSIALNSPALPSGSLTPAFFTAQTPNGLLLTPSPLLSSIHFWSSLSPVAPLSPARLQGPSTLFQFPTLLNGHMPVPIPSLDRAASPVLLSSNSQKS
How it was run: as §1

## TCTGCC
FLI1
  binding signal: 1.49 fold enrichment (6-mer frequency, TF over GST control)
ELK1
  binding signal: 1.36 fold enrichment (6-mer frequency, TF over GST control)
GABPA
  binding signal: 1.51 fold enrichment (6-mer frequency, TF over GST control)
ERG
  binding signal: 1.49 fold enrichment (6-mer frequency, TF over GST control)
ELF1
  binding signal: 1.54 fold enrichment (6-mer frequency, TF over GST control)
EHF
  binding signal: 1.37 fold enrichment (6-mer frequency, TF over GST control)
SPI1
  binding signal: 1.37 fold enrichment (6-mer frequency, TF over GST control)
SPIB
  binding signal: 1.32 fold enrichment (6-mer frequency, TF over GST control)
ELK3
  binding signal: 1.18 fold enrichment (6-mer frequency, TF over GST control)

## CTACTT
FLI1
  binding signal: 1.85 fold enrichment (6-mer frequency, TF over GST control)
ELK1
  binding signal: 1.77 fold enrichment (6-mer frequency, TF over GST control)
GABPA
  binding signal: 1.72 fold enrichment (6-mer frequency, TF over GST control)
ERG
  binding signal: 1.96 fold enrichment (6-mer frequency, TF over GST control)
ELF1
  binding signal: 1.85 fold enrichment (6-mer frequency, TF over GST control)
EHF
  binding signal: 1.92 fold enrichment (6-mer frequency, TF over GST control)
SPI1
  binding signal: 2.05 fold enrichment (6-mer frequency, TF over GST control)
SPIB
  binding signal: 1.96 fold enrichment (6-mer frequency, TF over GST control)
ELK3
  binding signal: 1.88 fold enrichment (6-mer frequency, TF over GST control)

## ATGCTT
FLI1
  binding signal: 1.35 fold enrichment (6-mer frequency, TF over GST control)
ELK1
  binding signal: 1.42 fold enrichment (6-mer frequency, TF over GST control)
GABPA
  binding signal: 1.26 fold enrichment (6-mer frequency, TF over GST control)
ERG
  binding signal: 1.32 fold enrichment (6-mer frequency, TF over GST control)
ELF1
  binding signal: 1.27 fold enrichment (6-mer frequency, TF over GST control)
EHF
  binding signal: 1.29 fold enrichment (6-mer frequency, TF over GST control)
SPI1
  binding signal: 1.24 fold enrichment (6-mer frequency, TF over GST control)
SPIB
  binding signal: 1.4 fold enrichment (6-mer frequency, TF over GST control)
ELK3
  binding signal: 1.36 fold enrichment (6-mer frequency, TF over GST control)

## ACAATC
FLI1
  binding signal: 1.08 fold enrichment (6-mer frequency, TF over GST control)
ELK1
  binding signal: 1.09 fold enrichment (6-mer frequency, TF over GST control)
GABPA
  binding signal: 1.19 fold enrichment (6-mer frequency, TF over GST control)
ERG
  binding signal: 1.16 fold enrichment (6-mer frequency, TF over GST control)
ELF1
  binding signal: 1.21 fold enrichment (6-mer frequency, TF over GST control)
EHF
  binding signal: 1.13 fold enrichment (6-mer frequency, TF over GST control)
SPI1
  binding signal: 1.12 fold enrichment (6-mer frequency, TF over GST control)
SPIB
  binding signal: 1.09 fold enrichment (6-mer frequency, TF over GST control)
ELK3
  binding signal: 1.13 fold enrichment (6-mer frequency, TF over GST control)

## TGCTCT
FLI1
  binding signal: 1.34 fold enrichment (6-mer frequency, TF over GST control)
ELK1
  binding signal: 1.48 fold enrichment (6-mer frequency, TF over GST control)
GABPA
  binding signal: 1.35 fold enrichment (6-mer frequency, TF over GST control)
ERG
  binding signal: 1.26 fold enrichment (6-mer frequency, TF over GST control)
ELF1
  binding signal: 1.34 fold enrichment (6-mer frequency, TF over GST control)
EHF
  binding signal: 1.19 fold enrichment (6-mer frequency, TF over GST control)
SPI1
  binding signal: 1.42 fold enrichment (6-mer frequency, TF over GST control)
SPIB
  binding signal: 1.42 fold enrichment (6-mer frequency, TF over GST control)
ELK3
  binding signal: 1.3 fold enrichment (6-mer frequency, TF over GST control)

## TCACTT
FLI1
  binding signal: 1.56 fold enrichment (6-mer frequency, TF over GST control)
ELK1
  binding signal: 1.78 fold enrichment (6-mer frequency, TF over GST control)
GABPA
  binding signal: 1.52 fold enrichment (6-mer frequency, TF over GST control)
ERG
  binding signal: 1.8 fold enrichment (6-mer frequency, TF over GST control)
ELF1
  binding signal: 1.66 fold enrichment (6-mer frequency, TF over GST control)
EHF
  binding signal: 1.67 fold enrichment (6-mer frequency, TF over GST control)
SPI1
  binding signal: 2.11 fold enrichment (6-mer frequency, TF over GST control)
SPIB
  binding signal: 1.82 fold enrichment (6-mer frequency, TF over GST control)
ELK3
  binding signal: 1.69 fold enrichment (6-mer frequency, TF over GST control)

## AAGCAT
FLI1
  binding signal: 1.09 fold enrichment (6-mer frequency, TF over GST control)
ELK1
  binding signal: 1.09 fold enrichment (6-mer frequency, TF over GST control)
GABPA
  binding signal: 1.14 fold enrichment (6-mer frequency, TF over GST control)
ERG
  binding signal: 1.13 fold enrichment (6-mer frequency, TF over GST control)
ELF1
  binding signal: 1.09 fold enrichment (6-mer frequency, TF over GST control)
EHF
  binding signal: 1.06 fold enrichment (6-mer frequency, TF over GST control)
SPI1
  binding signal: 1.06 fold enrichment (6-mer frequency, TF over GST control)
SPIB
  binding signal: 1.14 fold enrichment (6-mer frequency, TF over GST control)
ELK3
  binding signal: 1.04 fold enrichment (6-mer frequency, TF over GST control)

## TTGCCC
FLI1
  binding signal: 1.37 fold enrichment (6-mer frequency, TF over GST control)
ELK1
  binding signal: 1.43 fold enrichment (6-mer frequency, TF over GST control)
GABPA
  binding signal: 1.33 fold enrichment (6-mer frequency, TF over GST control)
ERG
  binding signal: 1.28 fold enrichment (6-mer frequency, TF over GST control)
ELF1
  binding signal: 1.3 fold enrichment (6-mer frequency, TF over GST control)
EHF
  binding signal: 1.22 fold enrichment (6-mer frequency, TF over GST control)
SPI1
  binding signal: 1.29 fold enrichment (6-mer frequency, TF over GST control)
SPIB
  binding signal: 1.33 fold enrichment (6-mer frequency, TF over GST control)
ELK3
  binding signal: 1.23 fold enrichment (6-mer frequency, TF over GST control)
